Experimental data as given in article PMC7862700, “An all-to-all approach to the identification of sequence-specific readers for epigenetic DNA modifications on cytosine”.

How the values were obtained:
Assay in all cases: DAPPL (digital affinity profiling via proximity ligation, sequencing); 10 mM Tris-HCl pH 7.5, 50 mM NaCl, 1 mM DTT, 4% glycerol, room temperature, 30 min; GST-TFs on glutathione beads, 16-mer random dsDNA library, 0.1% formaldehyde crosslink after washing; high values mean tight binding
Settings in all cases: protein: recombinant; tags: N-terminal GST; dsDNA, one strand shown
FLI1 = molecular target: T1, FLI1 (Homo sapiens, UniProt Q01543 1-452)
T1 sequence: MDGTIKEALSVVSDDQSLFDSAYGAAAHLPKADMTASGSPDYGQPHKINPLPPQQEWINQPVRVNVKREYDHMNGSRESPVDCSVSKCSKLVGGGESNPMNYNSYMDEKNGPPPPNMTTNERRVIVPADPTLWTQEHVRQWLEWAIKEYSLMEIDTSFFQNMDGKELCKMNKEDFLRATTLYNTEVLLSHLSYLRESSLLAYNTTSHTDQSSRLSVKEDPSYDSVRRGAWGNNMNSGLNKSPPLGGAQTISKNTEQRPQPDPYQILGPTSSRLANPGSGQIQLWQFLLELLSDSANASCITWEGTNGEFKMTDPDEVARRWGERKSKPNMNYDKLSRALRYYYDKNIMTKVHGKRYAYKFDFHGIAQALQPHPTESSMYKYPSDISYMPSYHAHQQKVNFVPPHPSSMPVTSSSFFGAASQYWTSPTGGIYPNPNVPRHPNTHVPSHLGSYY
Procedure, shortened: (§1)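 After expression in yeast as GST fusions, human transcription factors were bound to glutathione beads, DNA-barcoded and mixed with a tag-only sample. The pools were incubated with 200 nmole of a 16-mer random double-stranded DNA library in Tris/NaCl/DTT/glycerol buffer (30 min, room temperature), washed and crosslinked with 0.1% formaldehyde. Proximity ligation with BsaI/T4 ligase ran for 1 h at 37 °C, before PCR amplification and sequencing on an Illumina NextSeq500. Binding signal is a hexamer's read frequency for a factor divided by its frequency for the tag-only sample.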

ELK1 = molecular target: T2, ELK1 (Homo sapiens, UniProt P19419 1-428)
T2 sequence: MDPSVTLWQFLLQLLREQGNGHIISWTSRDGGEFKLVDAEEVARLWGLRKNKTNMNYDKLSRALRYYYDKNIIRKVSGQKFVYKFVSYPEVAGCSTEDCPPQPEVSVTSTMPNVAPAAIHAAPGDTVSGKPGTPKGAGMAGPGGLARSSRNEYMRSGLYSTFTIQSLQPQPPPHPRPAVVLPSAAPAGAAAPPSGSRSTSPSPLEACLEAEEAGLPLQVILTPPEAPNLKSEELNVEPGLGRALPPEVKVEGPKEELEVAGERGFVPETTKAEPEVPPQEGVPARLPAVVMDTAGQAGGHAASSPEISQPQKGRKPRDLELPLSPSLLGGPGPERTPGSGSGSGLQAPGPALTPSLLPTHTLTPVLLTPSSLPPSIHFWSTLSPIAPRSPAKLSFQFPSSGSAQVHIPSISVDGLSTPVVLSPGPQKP
Procedure, shortened: as §1

GABPA = molecular target: T3, GABPA (Homo sapiens, UniProt Q06546 1-454)
T3 sequence: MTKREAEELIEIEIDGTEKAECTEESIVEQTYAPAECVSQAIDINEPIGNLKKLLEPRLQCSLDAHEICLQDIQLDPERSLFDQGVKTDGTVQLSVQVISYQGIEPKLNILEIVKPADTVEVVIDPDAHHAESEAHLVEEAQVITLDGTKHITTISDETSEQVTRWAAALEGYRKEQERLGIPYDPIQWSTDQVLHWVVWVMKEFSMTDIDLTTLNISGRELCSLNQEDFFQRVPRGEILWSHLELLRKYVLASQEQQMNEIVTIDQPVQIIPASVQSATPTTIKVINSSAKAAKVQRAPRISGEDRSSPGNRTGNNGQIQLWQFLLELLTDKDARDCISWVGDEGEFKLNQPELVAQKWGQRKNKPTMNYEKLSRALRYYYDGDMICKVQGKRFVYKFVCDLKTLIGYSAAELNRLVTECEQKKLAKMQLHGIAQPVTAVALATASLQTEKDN
Procedure, shortened: as §1

ERG = molecular target: T4, ERG (Homo sapiens, UniProt P11308 1-479)
T4 sequence: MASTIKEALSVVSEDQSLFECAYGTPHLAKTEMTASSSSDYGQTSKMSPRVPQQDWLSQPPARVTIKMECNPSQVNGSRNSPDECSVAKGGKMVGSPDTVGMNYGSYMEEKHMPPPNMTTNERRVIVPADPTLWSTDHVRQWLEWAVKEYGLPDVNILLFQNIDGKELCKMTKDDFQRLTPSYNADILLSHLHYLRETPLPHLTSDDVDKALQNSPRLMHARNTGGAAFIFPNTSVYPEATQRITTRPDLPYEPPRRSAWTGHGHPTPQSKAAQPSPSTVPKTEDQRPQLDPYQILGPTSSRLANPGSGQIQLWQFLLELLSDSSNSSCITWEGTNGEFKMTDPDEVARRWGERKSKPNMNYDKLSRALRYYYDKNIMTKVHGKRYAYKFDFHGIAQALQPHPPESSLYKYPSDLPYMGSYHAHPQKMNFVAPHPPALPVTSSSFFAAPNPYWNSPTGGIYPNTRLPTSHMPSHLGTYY
Procedure, shortened: as §1

ELF1 = ELF1 (Homo sapiens, UniProt P32519 1-619)
Procedure, shortened: as §1

EHF = molecular target: T5, EHF (Homo sapiens, UniProt Q9NZC4 1-300)
T5 sequence: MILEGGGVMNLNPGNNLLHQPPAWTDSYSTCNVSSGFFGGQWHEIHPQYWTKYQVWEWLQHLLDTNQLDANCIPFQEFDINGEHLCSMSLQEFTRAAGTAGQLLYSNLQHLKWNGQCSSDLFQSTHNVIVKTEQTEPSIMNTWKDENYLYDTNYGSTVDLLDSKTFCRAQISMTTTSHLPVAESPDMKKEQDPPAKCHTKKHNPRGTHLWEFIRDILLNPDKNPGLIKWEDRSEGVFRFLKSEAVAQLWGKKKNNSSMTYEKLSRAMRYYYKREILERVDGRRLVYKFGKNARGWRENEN
Procedure, shortened: as §1

SPI1 = SPI1 (Homo sapiens, UniProt P17947 1-270)
Procedure, shortened: as §1

SPIB = SPIB (Homo sapiens, UniProt Q01892 1-262)
Procedure, shortened: as §1

ELK3 = molecular target: T6, ELK3 (Homo sapiens, UniProt P41970 1-407)
T6 sequence: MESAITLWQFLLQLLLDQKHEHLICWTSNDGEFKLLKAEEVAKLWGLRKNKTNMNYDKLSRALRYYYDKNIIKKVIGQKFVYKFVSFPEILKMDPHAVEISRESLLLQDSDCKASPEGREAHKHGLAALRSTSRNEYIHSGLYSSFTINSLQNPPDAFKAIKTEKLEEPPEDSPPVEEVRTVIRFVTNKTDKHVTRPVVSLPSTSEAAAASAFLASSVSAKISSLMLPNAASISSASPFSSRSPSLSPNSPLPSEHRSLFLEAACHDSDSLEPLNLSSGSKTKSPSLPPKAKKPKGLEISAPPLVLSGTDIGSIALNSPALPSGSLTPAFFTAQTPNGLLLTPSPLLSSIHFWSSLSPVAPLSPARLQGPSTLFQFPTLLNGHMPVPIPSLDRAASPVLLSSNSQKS
Procedure, shortened: as §1

FEV = molecular target: T7, FEV (Homo sapiens, UniProt Q99581 1-238)
T7 sequence: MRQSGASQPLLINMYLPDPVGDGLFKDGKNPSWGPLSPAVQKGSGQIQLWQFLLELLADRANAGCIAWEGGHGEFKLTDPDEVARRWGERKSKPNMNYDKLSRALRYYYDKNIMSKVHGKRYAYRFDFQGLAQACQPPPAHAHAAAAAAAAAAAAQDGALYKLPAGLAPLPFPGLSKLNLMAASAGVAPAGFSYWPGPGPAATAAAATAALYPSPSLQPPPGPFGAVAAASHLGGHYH
Procedure, shortened: as §1

ETV5 = ETV5 (Homo sapiens, UniProt P41161 1-510)
Procedure, shortened: as §1

SPIC = molecular target: T8, SPIC (Homo sapiens, UniProt Q8N5J4 1-248)
T8 sequence: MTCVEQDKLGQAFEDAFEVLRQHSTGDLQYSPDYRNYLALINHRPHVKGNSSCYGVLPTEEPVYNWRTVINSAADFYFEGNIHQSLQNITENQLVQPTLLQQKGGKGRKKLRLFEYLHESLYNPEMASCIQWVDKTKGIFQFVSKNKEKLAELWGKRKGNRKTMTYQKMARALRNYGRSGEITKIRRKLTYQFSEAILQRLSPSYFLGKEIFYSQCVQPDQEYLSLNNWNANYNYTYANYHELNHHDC
Procedure, shortened: as §1

ELF4 = ELF4 (Homo sapiens, UniProt Q99607 1-663)
Procedure, shortened: as §1

ETV1 = ETV1 (Homo sapiens, UniProt P50549 1-477)
Procedure, shortened: as §1

ERF = molecular target: T9, ERF (Homo sapiens, UniProt P50548 1-548)
T9 sequence: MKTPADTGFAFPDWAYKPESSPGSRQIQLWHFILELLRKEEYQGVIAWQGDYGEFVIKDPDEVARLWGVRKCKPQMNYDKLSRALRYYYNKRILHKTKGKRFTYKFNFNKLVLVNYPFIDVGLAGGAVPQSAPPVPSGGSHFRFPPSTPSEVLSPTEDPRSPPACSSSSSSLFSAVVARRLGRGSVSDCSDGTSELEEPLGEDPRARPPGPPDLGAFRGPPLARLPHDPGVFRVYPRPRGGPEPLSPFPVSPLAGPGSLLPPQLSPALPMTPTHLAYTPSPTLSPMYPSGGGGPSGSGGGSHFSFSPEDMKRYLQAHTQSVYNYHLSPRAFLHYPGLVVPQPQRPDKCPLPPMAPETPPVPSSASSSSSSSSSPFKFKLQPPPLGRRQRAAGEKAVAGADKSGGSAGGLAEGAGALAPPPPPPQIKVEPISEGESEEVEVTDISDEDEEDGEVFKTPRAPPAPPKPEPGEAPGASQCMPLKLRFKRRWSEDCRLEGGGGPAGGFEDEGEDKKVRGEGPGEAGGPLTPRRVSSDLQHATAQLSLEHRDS
Procedure, shortened: as §1

ETS2 = molecular target: T10, ETS2 (Homo sapiens, UniProt P15036 1-469)
T10 sequence: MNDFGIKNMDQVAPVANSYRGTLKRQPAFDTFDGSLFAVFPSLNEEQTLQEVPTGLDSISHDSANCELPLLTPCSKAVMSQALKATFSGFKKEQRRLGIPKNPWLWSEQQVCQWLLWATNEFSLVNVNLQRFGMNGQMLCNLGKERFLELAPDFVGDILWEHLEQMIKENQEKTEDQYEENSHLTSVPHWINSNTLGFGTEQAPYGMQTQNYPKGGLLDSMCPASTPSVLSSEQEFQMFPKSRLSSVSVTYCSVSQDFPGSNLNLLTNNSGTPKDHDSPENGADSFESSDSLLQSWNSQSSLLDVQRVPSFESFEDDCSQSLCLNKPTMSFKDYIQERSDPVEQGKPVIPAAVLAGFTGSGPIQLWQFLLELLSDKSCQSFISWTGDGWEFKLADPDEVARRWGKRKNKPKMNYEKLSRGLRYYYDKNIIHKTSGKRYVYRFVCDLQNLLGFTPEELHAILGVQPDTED
Procedure, shortened: as §1

SPDEF = molecular target: T11, SPDEF (Homo sapiens, UniProt O95238 1-335)
T11 sequence: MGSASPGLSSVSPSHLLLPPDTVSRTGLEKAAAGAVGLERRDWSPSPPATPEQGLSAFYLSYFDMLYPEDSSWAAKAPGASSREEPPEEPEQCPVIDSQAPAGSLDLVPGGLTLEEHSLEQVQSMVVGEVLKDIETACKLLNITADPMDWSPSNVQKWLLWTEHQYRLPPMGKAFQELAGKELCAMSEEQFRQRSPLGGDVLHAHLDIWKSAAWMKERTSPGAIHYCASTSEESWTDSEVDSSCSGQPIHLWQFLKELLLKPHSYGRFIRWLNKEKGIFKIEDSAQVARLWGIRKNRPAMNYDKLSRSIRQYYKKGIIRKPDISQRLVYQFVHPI
Procedure, shortened: as §1

ETV3 = molecular target: T12, ETV3 (Homo sapiens, UniProt P41162-2 1-143)
T12 sequence: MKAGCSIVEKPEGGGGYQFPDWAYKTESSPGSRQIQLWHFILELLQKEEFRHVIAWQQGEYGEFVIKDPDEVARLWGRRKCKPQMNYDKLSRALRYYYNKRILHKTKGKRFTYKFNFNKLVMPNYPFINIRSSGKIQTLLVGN
Procedure, shortened: as §1

ETV6 = ETV6 (Homo sapiens, UniProt P41212 1-452)
Procedure, shortened: as §1

ELF1, sequence (P32519 whole entry): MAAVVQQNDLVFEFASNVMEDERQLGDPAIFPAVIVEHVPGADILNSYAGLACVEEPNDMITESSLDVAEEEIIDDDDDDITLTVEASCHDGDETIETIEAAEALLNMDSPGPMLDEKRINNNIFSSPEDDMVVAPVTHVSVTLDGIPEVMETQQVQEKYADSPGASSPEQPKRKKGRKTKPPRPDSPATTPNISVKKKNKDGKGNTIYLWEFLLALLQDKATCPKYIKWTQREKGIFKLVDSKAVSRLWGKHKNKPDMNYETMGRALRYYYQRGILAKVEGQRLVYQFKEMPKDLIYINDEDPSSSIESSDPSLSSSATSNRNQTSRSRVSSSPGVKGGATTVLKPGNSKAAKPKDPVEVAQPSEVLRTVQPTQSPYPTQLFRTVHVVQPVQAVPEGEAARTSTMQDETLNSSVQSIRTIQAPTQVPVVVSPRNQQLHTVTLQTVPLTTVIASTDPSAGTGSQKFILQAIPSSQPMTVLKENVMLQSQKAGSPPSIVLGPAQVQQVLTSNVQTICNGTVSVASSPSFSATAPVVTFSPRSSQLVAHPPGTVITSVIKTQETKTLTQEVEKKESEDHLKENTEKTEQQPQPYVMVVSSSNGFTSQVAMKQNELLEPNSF
ETV6, sequence (P41212 whole entry): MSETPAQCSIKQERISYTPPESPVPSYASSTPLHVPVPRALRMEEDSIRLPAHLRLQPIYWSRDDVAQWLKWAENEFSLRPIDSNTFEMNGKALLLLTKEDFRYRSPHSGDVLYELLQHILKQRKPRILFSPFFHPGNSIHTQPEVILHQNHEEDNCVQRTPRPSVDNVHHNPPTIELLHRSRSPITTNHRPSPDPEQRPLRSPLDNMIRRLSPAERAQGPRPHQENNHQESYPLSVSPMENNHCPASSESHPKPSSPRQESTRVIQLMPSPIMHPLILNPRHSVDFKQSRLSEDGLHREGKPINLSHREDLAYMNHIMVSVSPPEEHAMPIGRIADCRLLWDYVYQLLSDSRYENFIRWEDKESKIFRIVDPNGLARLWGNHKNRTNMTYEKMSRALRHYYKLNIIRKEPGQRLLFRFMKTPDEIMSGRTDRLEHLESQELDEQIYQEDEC
ETV5, sequence (P41161 whole entry): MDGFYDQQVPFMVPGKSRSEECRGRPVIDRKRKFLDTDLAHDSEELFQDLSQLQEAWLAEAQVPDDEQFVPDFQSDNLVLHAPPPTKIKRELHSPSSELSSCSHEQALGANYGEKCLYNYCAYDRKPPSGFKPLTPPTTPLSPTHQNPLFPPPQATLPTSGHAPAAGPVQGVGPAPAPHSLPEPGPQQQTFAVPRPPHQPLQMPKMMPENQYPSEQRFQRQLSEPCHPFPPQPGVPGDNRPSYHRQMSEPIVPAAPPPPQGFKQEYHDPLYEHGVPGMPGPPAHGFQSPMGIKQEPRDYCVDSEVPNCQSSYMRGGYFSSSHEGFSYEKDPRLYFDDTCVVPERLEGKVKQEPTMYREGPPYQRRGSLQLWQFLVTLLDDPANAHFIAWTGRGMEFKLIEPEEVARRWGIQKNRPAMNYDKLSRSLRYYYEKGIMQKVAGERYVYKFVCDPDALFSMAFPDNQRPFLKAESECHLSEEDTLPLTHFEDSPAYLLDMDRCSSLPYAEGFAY
SPIB, sequence (Q01892 whole entry): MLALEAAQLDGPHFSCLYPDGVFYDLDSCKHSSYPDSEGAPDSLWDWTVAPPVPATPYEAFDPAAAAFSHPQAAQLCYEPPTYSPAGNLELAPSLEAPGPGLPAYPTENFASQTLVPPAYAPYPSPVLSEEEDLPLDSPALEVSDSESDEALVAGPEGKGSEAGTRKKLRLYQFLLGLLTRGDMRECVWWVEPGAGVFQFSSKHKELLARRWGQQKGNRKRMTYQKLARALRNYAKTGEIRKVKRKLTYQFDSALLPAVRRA
ELF4, sequence (Q99607 whole entry): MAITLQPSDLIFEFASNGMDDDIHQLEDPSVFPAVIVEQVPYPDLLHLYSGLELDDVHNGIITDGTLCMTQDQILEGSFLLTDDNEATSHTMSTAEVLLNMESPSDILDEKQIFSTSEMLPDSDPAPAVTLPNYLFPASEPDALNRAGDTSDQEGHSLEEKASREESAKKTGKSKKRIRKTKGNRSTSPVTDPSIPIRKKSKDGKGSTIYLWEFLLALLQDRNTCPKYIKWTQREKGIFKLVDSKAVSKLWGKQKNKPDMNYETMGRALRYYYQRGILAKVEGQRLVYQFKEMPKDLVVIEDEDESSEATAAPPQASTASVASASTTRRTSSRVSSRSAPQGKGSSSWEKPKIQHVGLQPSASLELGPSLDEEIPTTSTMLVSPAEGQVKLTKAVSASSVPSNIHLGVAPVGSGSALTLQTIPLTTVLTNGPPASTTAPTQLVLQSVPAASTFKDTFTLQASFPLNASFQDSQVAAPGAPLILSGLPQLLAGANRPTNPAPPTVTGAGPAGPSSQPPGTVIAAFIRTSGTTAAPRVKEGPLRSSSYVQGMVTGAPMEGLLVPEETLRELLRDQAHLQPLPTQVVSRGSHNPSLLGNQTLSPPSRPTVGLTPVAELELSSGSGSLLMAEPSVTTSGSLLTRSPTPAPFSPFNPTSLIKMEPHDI
ETV1, sequence (P50549 whole entry): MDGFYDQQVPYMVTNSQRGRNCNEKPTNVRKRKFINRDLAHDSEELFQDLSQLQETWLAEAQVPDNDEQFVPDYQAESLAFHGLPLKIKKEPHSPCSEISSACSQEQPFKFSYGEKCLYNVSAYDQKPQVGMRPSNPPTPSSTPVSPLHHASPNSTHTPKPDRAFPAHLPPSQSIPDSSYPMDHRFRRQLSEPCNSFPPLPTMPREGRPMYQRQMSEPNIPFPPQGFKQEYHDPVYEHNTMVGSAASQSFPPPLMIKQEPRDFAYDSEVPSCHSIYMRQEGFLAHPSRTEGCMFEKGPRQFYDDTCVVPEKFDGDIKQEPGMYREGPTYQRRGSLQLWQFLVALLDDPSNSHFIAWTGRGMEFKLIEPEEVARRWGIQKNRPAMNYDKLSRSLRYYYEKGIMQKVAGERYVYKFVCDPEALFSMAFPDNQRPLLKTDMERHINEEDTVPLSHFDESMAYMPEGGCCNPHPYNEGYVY

GTGTCC
binding signal (FLI1): 1.03 fold enrichment (6-mer frequency, TF over GST control)
binding signal (ELK1): 1.07 fold enrichment (6-mer frequency, TF over GST control)
binding signal (GABPA): 1.1 fold enrichment (6-mer frequency, TF over GST control)
binding signal (ERG): 1.13 fold enrichment (6-mer frequency, TF over GST control)
binding signal (ELF1): 1.1 fold enrichment (6-mer frequency, TF over GST control)
binding signal (EHF): 1.08 fold enrichment (6-mer frequency, TF over GST control)
binding signal (SPI1): 1.08 fold enrichment (6-mer frequency, TF over GST control)
binding signal (SPIB): 1.13 fold enrichment (6-mer frequency, TF over GST control)
binding signal (ELK3): 1.05 fold enrichment (6-mer frequency, TF over GST control)
binding signal (FEV): 1.1 fold enrichment (6-mer frequency, TF over GST control)
binding signal (ETV5): 1.16 fold enrichment (6-mer frequency, TF over GST control)
binding signal (SPIC): 1.2 fold enrichment (6-mer frequency, TF over GST control)
binding signal (ELF4): 1.08 fold enrichment (6-mer frequency, TF over GST control)
binding signal (ETV1): 1.02 fold enrichment (6-mer frequency, TF over GST control)
binding signal (ERF): 1.06 fold enrichment (6-mer frequency, TF over GST control)
binding signal (ETS2): 1.16 fold enrichment (6-mer frequency, TF over GST control)
binding signal (SPDEF): 1.34 fold enrichment (6-mer frequency, TF over GST control)
binding signal (ETV3): 1.2 fold enrichment (6-mer frequency, TF over GST control)
binding signal (ETV6): 1.02 fold enrichment (6-mer frequency, TF over GST control)
